# Activity calls are given as the source filed them.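 How the source made its calls: active means unnormalized dose curve rising to cross level 40 at or below the top tested dose; inconclusive means flat fit at moderately raised activity, or poor fit; inactive means the rest.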
# Assay: miR-27b level by RT-PCR, dose response, miR-122 / miR-27b project, Huh7 cells, cherry-pick, activator set (AID 720492)
# Settings: Huh7 miR-27b levels, qRT-PCR, 48 h; series mostly up to 35 µM; miR-27b level change (relative expression (fold, unnormalized)): at the top concentration
row,SMILES,"miR-27b level change (relative expression (fold, unnormalized))"
1,COCC(=O)N(C)C[C@H]1Oc2cc(-c3ccccc3F)ccc2S(=O)(=O)N([C@@H](C)CO)C[C@H]1C,0.955 (inactive)
2,C[C@H]1CN([C@@H](C)CO)C(=O)c2cc(C#Cc3ccccc3F)cnc2O[C@@H]1CN(C)C(=O)C1CCCCC1,0.511 (inactive)
3,CO[C@@H]1CN(C)C(=O)c2cc(NC(=O)c3ccc4c(c3)OCO4)ccc2OC[C@H](C)NC[C@@H]1C,1.01 (inactive)
4,C[C@H]1CN([C@@H](C)CO)C(=O)c2cc(C#Cc3ccccc3F)cnc2O[C@H]1CN(C)C(=O)C1CCCCC1,0.998 (inactive)
5,COc1cccc(-c2ccc3c(c2)O[C@H](CN(C)C(=O)C2CCOCC2)[C@H](C)CN([C@@H](C)CO)S3(=O)=O)c1,0.717 (inactive)
6,C[C@H](CO)N1C[C@H](C)[C@@H](CN(C)C(=O)C2CCOCC2)Oc2cc(C#Cc3ccncc3)ccc2S1(=O)=O,0.401 (inactive)
7,C[C@H](CO)N1C[C@H](C)[C@H](CN(C)C(=O)C2CCOCC2)Oc2cc(C#Cc3ccncc3)ccc2S1(=O)=O,0.279 (inactive)
8,CCCC#Cc1ccc2c(c1)O[C@H](CN(C)C(=O)c1ccncc1)[C@H](C)CN([C@@H](C)CO)S2(=O)=O,1.32 (inactive)
9,C[C@@H]1CN([C@@H](C)CO)S(=O)(=O)c2ccc(C#Cc3ccncc3)cc2O[C@@H]1CN(C)C(=O)C1CCOCC1,0.541 (inactive)
10,CNC[C@@H]1Oc2cc(C#CC3CCCCC3)ccc2S(=O)(=O)N([C@@H](C)CO)C[C@@H]1C,0.787 (inactive)
11,C[C@H]1CN([C@@H](C)CO)C(=O)c2cc(-c3ccc(C#N)cc3)cnc2O[C@H]1CN(C)C(=O)Nc1ccc(C(F)(F)F)cc1,0.634 (inactive)
12,CCCC#Cc1ccc2c(c1)O[C@H](CN(C)C(=O)COC)[C@H](C)CN([C@@H](C)CO)S2(=O)=O,0.45 (inactive)
13,COc1ccc(S(=O)(=O)N(C)C[C@@H]2Oc3ncc(/C=C/c4ccccc4)cc3C(=O)N([C@@H](C)CO)C[C@@H]2C)cc1,0.977 (inactive)
14,COCC(=O)N(C)C[C@@H]1Oc2ncc(-c3ccc(C#N)cc3)cc2C(=O)N([C@@H](C)CO)C[C@@H]1C,0.903 (inactive)
15,C[C@@H]1CN([C@@H](C)CO)S(=O)(=O)c2ccc(C#Cc3ccncc3)cc2O[C@H]1CN(C)C(=O)C1CCOCC1,0.516 (inactive)
16,COCC(=O)N(C)C[C@H]1Oc2cc(-c3ccc(C#N)cc3)ccc2S(=O)(=O)N([C@H](C)CO)C[C@H]1C,0.697 (inactive)
17,CN1C(=O)c2cc(NC(=O)c3cccc(F)c3)ccc2OC[C@@H]2O[C@H](CC(=O)O)CC[C@@H]21,1.47 (inactive)
18,C[C@@H]1CN([C@H](C)CO)S(=O)(=O)c2ccc(C#Cc3ccncc3)cc2O[C@H]1CN(C)C(=O)C1CCOCC1,0.63 (inactive)
19,C[C@@H]1CN([C@H](C)CO)S(=O)(=O)c2ccc(C#Cc3ccncc3)cc2O[C@@H]1CN(C)C(=O)C1CCOCC1,0.443 (inactive)
20,COc1cccc(C(=O)Nc2ccc3c(c2)C(=O)N(C)C[C@@H](OC)[C@@H](C)CN[C@@H](C)CO3)c1,1.08 (inactive)
21,Cc1cccc(NC(=O)Nc2ccc3c(c2)C(=O)N(C)[C@@H]2CC[C@H](CC(=O)NCc4ccccc4Cl)O[C@H]2CO3)c1,1.04 (inactive)
